Screens: PubChem, NMMLSC
Anthrax LF prot = Bacillus anthracis LF protease inhibitors, primary screen, biochemical, multiplex microsphere, MLPCN library. 360,000 tested, 0.12% active. multiplex microsphere protease cleavage assay. AID 588501, 2011. inhibition, % at 10 µM. Lethal factor (Bacillus anthracis), P15917; further: plate controls were buffer without enzyme for full effect and enzyme alone for no effect
Target sequence (P15917 whole entry, looked up): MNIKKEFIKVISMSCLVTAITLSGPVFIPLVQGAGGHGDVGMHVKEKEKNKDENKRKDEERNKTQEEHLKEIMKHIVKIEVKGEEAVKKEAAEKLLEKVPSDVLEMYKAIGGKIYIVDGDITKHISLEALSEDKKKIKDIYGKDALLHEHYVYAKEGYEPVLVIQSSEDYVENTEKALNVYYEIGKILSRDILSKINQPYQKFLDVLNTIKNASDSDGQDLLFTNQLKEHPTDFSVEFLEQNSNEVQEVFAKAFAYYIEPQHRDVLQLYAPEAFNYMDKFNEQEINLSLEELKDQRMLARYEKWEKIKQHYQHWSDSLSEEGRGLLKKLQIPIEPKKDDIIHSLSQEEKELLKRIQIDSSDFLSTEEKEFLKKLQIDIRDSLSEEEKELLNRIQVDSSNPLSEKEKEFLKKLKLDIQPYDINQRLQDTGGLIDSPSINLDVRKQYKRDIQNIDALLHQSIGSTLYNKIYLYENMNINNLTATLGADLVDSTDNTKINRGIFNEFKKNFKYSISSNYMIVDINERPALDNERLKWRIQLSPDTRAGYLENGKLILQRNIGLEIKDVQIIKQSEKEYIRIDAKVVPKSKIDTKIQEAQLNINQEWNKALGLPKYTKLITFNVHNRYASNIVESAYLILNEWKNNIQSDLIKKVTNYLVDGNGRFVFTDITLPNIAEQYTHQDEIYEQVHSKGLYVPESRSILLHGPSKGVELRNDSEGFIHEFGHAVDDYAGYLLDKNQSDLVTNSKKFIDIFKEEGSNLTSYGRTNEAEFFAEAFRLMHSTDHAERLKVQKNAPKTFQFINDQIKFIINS
BoNT F protease = BoNT/F light chain protease inhibitors, primary screen, biochemical, flow cytometry, MLPCN library; inhibition, % at 10 µM; 360,000 tested, 0.22% active; Botulinum neurotoxin type F light chain protease (Clostridium botulinum); AID 588497, 2011; Multiplex microsphere protease cleavage assay; in the data active means inhibition above about 35%, passing the limit was not always enough; inconclusive means no clear call, values can overlap the other calls; further: plate controls were buffer without enzyme for full effect and enzyme alone for no effect
BoNT-A LC inh2 = BoNT/A light chain protease inhibitors, primary screen, biochemical, flow cytometry, MLPCN library | AID 588499, 2011 | 360,000 tested, 0.17% active | inhibition, % at 10 µM | multiplex microsphere protease substrate cleavage; further: plate controls were buffer without enzyme for full effect and enzyme alone for no effect
Bead autofluor = compound fluorescence in toxin protease inhibitor counterscreen | compound autofluorescence counterscreen, microsphere flow cytometry; stronger effect = higher value | fluorescence intensity (concentration not given with the values) | 360,000 tested, 3.1% active; in the data active means fluorescence intensity above about 16000; inconclusive means no clear call, values can overlap the other calls
BoNT-A LC CP1 = BoNT/A light chain protease inhibitors, confirmation, biochemical, flow cytometry, cherry pick 1; shares compounds with BoNT F protease; multiplex microsphere protease assay; inhibition, % at 10 µM; 720 tested, 3% active; in the data active means inhibition above about 32%
BoNTF LC inh 1 = BoNT/F light chain protease inhibitors, confirmation, biochemical, flow cytometry, cherry pick 1 | shares compounds with BoNT F protease | multiplex microsphere protease cleavage assay | inhibition, % at 10 µM | 720 tested, under 10 active; call rule not given here
Anthrax LF CP1 = Bacillus anthracis LF protease inhibitors, confirmation, biochemical, multiplex microsphere, cherry pick 1 | shares compounds with BoNT F protease | multiplex microsphere protease cleavage assay | inhibition, % at 10 µM | 720 tested, under 10 active | AID 602142, 2011; call rule not given here
* marks the source's active call; other numbers are inactive results. Sampled rows, rich in hits. Any-hit rate of the full collection: about 3.5%. Unless noted, no stated cut-off is given here; in the data, active means inhibition above about 30%; inconclusive means no clear call, values can overlap the other calls; inactive means below that.

How did COc1ccc(NS(=O)(=O)c2cccc(C(=O)Nc3cccc(C(=O)O)c3)c2)cc1 do in these assays?
Anthrax LF prot: -10; BoNT F protease: inconclusive; BoNT-A LC inh2: -2; Bead autofluor: 4059; BoNT-A LC CP1: 1; BoNTF LC inh 1: 15; Anthrax LF CP1: -4

How did Cc1ccccc1NS(=O)(=O)c1cccc(C(=O)Nc2cccc(C(=O)O)c2)c1 do in these assays?
Anthrax LF prot: 5; BoNT F protease: inconclusive; BoNT-A LC inh2: -2; Bead autofluor: 4073; BoNT-A LC CP1: -1; BoNTF LC inh 1: -4; Anthrax LF CP1: -1

Results for O=C(Nc1ccccc1)C1CCN(c2nccs2)CC1 ?
Anthrax LF prot: 40*; BoNT F protease: inconclusive; BoNT-A LC inh2: 40*; Bead autofluor: inconclusive; BoNT-A LC CP1: 2; BoNTF LC inh 1: -9; Anthrax LF CP1: 4

How did CCC(=O)Oc1c(C(=O)CC)cc2c(C)cc(=O)oc2c1C do in these assays?
Anthrax LF prot: 0; BoNT F protease: 13; BoNT-A LC inh2: 1; Bead autofluor: 7504

Results for O=C(Nc1cnn(Cc2ccc(F)cc2)c1)c1cc2nc(-c3ccco3)cc(C(F)(F)F)n2n1 ?
Anthrax LF prot: -3; BoNT F protease: 4; BoNT-A LC inh2: 0; Bead autofluor: 3265; BoNT-A LC CP1: 1; BoNTF LC inh 1: 4; Anthrax LF CP1: -4

How did Cc1nn(Cc2ccccc2)c(=O)n1N(C)c1ncc(C(F)(F)F)cc1Cl do in these assays?
Anthrax LF prot: 6; BoNT F protease: 13; BoNT-A LC inh2: 1; Bead autofluor: 4112

Results for CCn1cc(CNC(=O)c2c(-c3c(Cl)cccc3Cl)noc2C)c(C)n1 ?
Anthrax LF prot: 2; BoNT F protease: 35*; BoNT-A LC inh2: 4; Bead autofluor: 2081; BoNT-A LC CP1: -1; BoNTF LC inh 1: -6; Anthrax LF CP1: -2

Results for Cc1cc(Cl)c(S(=O)(=O)Nc2ccon2)cc1OCC(=O)NC1CCCCC1 ?
Anthrax LF prot: -15; BoNT F protease: 8; BoNT-A LC inh2: -1; Bead autofluor: 10581

Results for Cc1ccc(NC(=O)Cn2ccc([N+](=O)[O-])n2)cc1Cl ?
Anthrax LF prot: -3; BoNT F protease: -4; BoNT-A LC inh2: -1; Bead autofluor: 4550

What do the screens show for `COc1ccc(CNCCc2ccc(Cl)cc2)cc1OCc1ccccc1`?
Anthrax LF prot: -8; BoNT F protease: -6; BoNT-A LC inh2: 0; Bead autofluor: 4696

What do the screens show for `COc1cc(-c2nc(-c3cccc(C)c3)no2)cc(OC)c1OC`?
Anthrax LF prot: 3; BoNT F protease: 43*; BoNT-A LC inh2: inconclusive; Bead autofluor: 5619; BoNT-A LC CP1: 0; BoNTF LC inh 1: -5; Anthrax LF CP1: -4

How did Cc1nc(N2CCN(Cc3ccccc3)CC2)nc2c1C(=O)CCC2 do in these assays?
Anthrax LF prot: -5; BoNT F protease: 29; BoNT-A LC inh2: 0; Bead autofluor: 4263

Results for Cc1ccc(Nc2nc(C)cc(C)n2)c(Br)c1 ?
Anthrax LF prot: -23; BoNT F protease: 35*; BoNT-A LC inh2: 32*; Bead autofluor: 9927; BoNT-A LC CP1: 0; BoNTF LC inh 1: -4; Anthrax LF CP1: -2

Results for O=[N+]([O-])c1cc(C(F)(F)F)ccc1N1CCC(O)CC1 ?
Anthrax LF prot: -7; BoNT F protease: -5; BoNT-A LC inh2: 0; Bead autofluor: 4280

How did CS(=O)(=O)N1CCCC(C(=O)Nc2ccc(F)c(F)c2)C1 (stereo not drawn) do in these assays?
Anthrax LF prot: -8; BoNT F protease: -13; BoNT-A LC inh2: 0; Bead autofluor: 3543

Results for CCOC(=O)Cc1ccc(Nc2nc3cc(-c4sccc4C)sc3c(=O)n2C)cc1 ?
Anthrax LF prot: 7; BoNT F protease: -3; BoNT-A LC inh2: 2; Bead autofluor: 3681
